From a collection of fitness landscapes (doi:10.1016/j.celrep.2020.107928)
Over roughly 81,000 sequences, “one-hybrid fitness for binding NBS DNA” has its median near -0.1; the highest 2% begin near 0.36. Shown is part of a subset that was picked to be rich in the highest values.

B1: Caulobacter ParB omega fusion; a variant is named by its letters at X, in order, B8GW30 (parent)
chain: MESVVVGEPGMSEGRRGLGRGLSALLGEVDAAPAQAPGEQLGGSREAPIEILQRNPDQPRRTFREEDLEDLSNSIREKGVLQPILVRPSPDTAGEYQIVAGERAWRAAQRAGLKTVPIMVRELDDLAVLEIGIIENVQRADLNVLEEALSYKVLMEKFERTQENIAQTIGKSXSHVANXMRLLXLPDEVQSYLVSGELTAXHARAIAAAADPVALAKQIIEGGLSVRETEALARKAPNLSAGKSKGGRPPRVKDTDTQALESDLSSVLGLDVSIDHRGSTGTLTITYATLEQLDDLCNRLTRGI

Variants of: B1
Test: one-hybrid fitness for binding NBS DNA (the Noc-binding site; scaled: cognate 1, non-cognate 0); higher = stronger binding
Conditions: with NBS DNA site
Method in brief: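 In E. coli USO, a HIS3 reporter with its site placed 19 bp from the promoter was used to select Caulobacter ParB variants randomised at four specificity codons. Growth lasted 48 hours at 37°C on histidine-free M9 containing 0.1 mM IPTG and 5 mM 3-AT. Fitness was taken as the log change in variant-to-wild-type read ratio from Illumina sequencing of pre- and post-selection plasmids, rescaled between the non-cognate and cognate sites.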

one-hybrid fitness for binding NBS DNA, 0.618:
RSKT

one-hybrid fitness for binding NBS DNA, 0.298:
RRVG

one-hybrid fitness for binding NBS DNA, 0.79:
RRKY

one-hybrid fitness for binding NBS DNA, 0.289:
QLFT
QRFC

one-hybrid fitness for binding NBS DNA, 0.605:
RRVS

one-hybrid fitness for binding NBS DNA, 0.428:
RRNM

one-hybrid fitness for binding NBS DNA, 0.578:
RHKT

one-hybrid fitness for binding NBS DNA, 0.438:
RRKK
RSAR

one-hybrid fitness for binding NBS DNA, 0.249:
QAYA
QKYA

one-hybrid fitness for binding NBS DNA, 0.22:
QRFM

one-hybrid fitness for binding NBS DNA, 0.461:
RRKG

one-hybrid fitness for binding NBS DNA, 0.684:
QRAS

one-hybrid fitness for binding NBS DNA, 0.451:
QCAS

one-hybrid fitness for binding NBS DNA, 0.646:
RRKN

one-hybrid fitness for binding NBS DNA, 0.484:
RRKF

one-hybrid fitness for binding NBS DNA, 0.27:
RCKN
RAFR

one-hybrid fitness for binding NBS DNA, 0.214:
RRKE

one-hybrid fitness for binding NBS DNA, 0.692:
YKDH

one-hybrid fitness for binding NBS DNA, 0.356:
QSAS

one-hybrid fitness for binding NBS DNA, 0.798:
RRKH

one-hybrid fitness for binding NBS DNA, 0.583:
QRAH

one-hybrid fitness for binding NBS DNA, 0.427:
RHAR

one-hybrid fitness for binding NBS DNA, 0.348:
IDNR

one-hybrid fitness for binding NBS DNA, 0.597:
QRFS

one-hybrid fitness for binding NBS DNA, 0.243:
ISKR
RIFR
RIVT

one-hybrid fitness for binding NBS DNA, 0.216:
RMKM

one-hybrid fitness for binding NBS DNA, 0.497:
RRRG

one-hybrid fitness for binding NBS DNA, 0.331:
RRYG

one-hybrid fitness for binding NBS DNA, 0.401:
QAAT

one-hybrid fitness for binding NBS DNA, ≤ 0.2:
HSRL
IRYT
ICNR
ICRT
IRDR
HAYM
CMSN
ARHS
TQNT
TSWF
VQPL
RWGG
MFWL
RIRE
TLNG
DAAP
GRNT
VFAC
QADA
QHDA
QMDA
QPRA
QTEQ
PTMF
HNHR
PCGG
TWLL
LKVE
PCRQ
SSRV
HLTD
QKFA
QLYA
QIAA
QIYA
QLDA
QSDA
MCAS
PTRY
CVKD
PVDC
YENN
QHSL
RRVD
RRDG
HRIT
SNQT
TVTC
GVCG
MMPN
MEVE
LLMQ
CKKG
RRYP
RRVP
RRYF
RRDF
TKMW
MWVR
CLAT
TSDV
AMPA
PHPV
QICI
IYNQ
TYVC
YDYM
LLAR
RCKF
RRVF
RRVK
SCIR
RESS
WPIG
WPLC
PERM
SLQG
DCLR
PTRA
RWVV
QMMQ
CVMR
TNHL
ESDR
LVTW
PNSF
LPGR
QLIH
RCNM
RRDM
RCKG
YVLT
LIAF
KLGG
ELRQ
RSSE
GPWL
QLGA
PSYL
ACER
PNTQ
RHAD
RIAN
RLAN
RAAN
FGDR
GIAC
MKIR
FHKW
PVKH
TANL
VPPG
KWAS
RSAH
RPAR
PHEL
IQNS
WRET
AVER
TMML
YKYR
YKNT
YKNR
YKYT
YKDN
PGCP
ARAS
RMPC
IYSS
KREW
VDGI
QVNY
CDAR
CPEM
GLTI
PMWG
RAKN
RSKP
NFKT
RFVT
PIPI
SQAS
ERWR
DMMR
DFLL
AIKF
LHHN
WGHS
RCSQ
RPKT
REKT
RHVT
RIKN
RHKD
HNER
YSVR
NNAI
ECLL
LKEG
QLAH
QPAT
QAAH
QSAN
QSAP
DLIW
GYPG
MTVA
ELQY
NMPC
YMLA
PNNH
STTR
GQTC
PTRL
ITAS
QHAD
HTGM
DSKV
QPFS
QPAS
LCKS
STRH
SLSS
AMPP
HDRS
NECS
AAGK
QPEY
QRFD
QCAQ
QCAC
QCAM

one-hybrid fitness for binding NBS DNA, 0.358:
RISS

one-hybrid fitness for binding NBS DNA, 0.231:
RCRM

one-hybrid fitness for binding NBS DNA, 0.201:
QRFP

one-hybrid fitness for binding NBS DNA, 0.312:
QHFT

one-hybrid fitness for binding NBS DNA, 0.623:
RAKT
RIKT

one-hybrid fitness for binding NBS DNA, 0.404:
QRAM

one-hybrid fitness for binding NBS DNA, 0.304:
QWNR

one-hybrid fitness for binding NBS DNA, 0.208:
QSYA
QHGA

one-hybrid fitness for binding NBS DNA, 0.248:
RCKK

one-hybrid fitness for binding NBS DNA, 0.237:
RAVT

one-hybrid fitness for binding NBS DNA, 0.314:
FMPK

one-hybrid fitness for binding NBS DNA, 0.379:
RRKP

one-hybrid fitness for binding NBS DNA, 0.301:
RRVY

one-hybrid fitness for binding NBS DNA, 0.397:
QCFS

one-hybrid fitness for binding NBS DNA, 0.25:
QRAD

one-hybrid fitness for binding NBS DNA, 0.395:
QSAT

one-hybrid fitness for binding NBS DNA, 0.42:
RLAR

one-hybrid fitness for binding NBS DNA, 0.423:
IRRT

one-hybrid fitness for binding NBS DNA, 0.658:
QCRA

one-hybrid fitness for binding NBS DNA, 0.385:
RAAR
YKDT

one-hybrid fitness for binding NBS DNA, 0.226:
IRYR
RRKD
QRFQ

one-hybrid fitness for binding NBS DNA, 0.332:
QRAE

one-hybrid fitness for binding NBS DNA, 0.539:
QKRA

one-hybrid fitness for binding NBS DNA, 0.384:
RIAR

one-hybrid fitness for binding NBS DNA, 0.512:
YKDR
RFKT

one-hybrid fitness for binding NBS DNA, 0.302:
QRAF

one-hybrid fitness for binding NBS DNA, 0.422:
IRNR

one-hybrid fitness for binding NBS DNA, 0.516:
QSRA

one-hybrid fitness for binding NBS DNA, 0.529:
RCAR

one-hybrid fitness for binding NBS DNA, 0.326:
QAFT

one-hybrid fitness for binding NBS DNA, 0.321:
RRVH

one-hybrid fitness for binding NBS DNA, 0.29:
RSKY

one-hybrid fitness for binding NBS DNA, 0.364:
QCGA

one-hybrid fitness for binding NBS DNA, 0.653:
QRGA
RCKT

one-hybrid fitness for binding NBS DNA, 0.264:
QRAP

one-hybrid fitness for binding NBS DNA, 0.391:
QRAC

one-hybrid fitness for binding NBS DNA, 0.569:
QMRA

one-hybrid fitness for binding NBS DNA, 0.267:
QMYA

one-hybrid fitness for binding NBS DNA, 0.221:
QAGA
RMFS

one-hybrid fitness for binding NBS DNA, 0.273:
ICKR

one-hybrid fitness for binding NBS DNA, 0.396:
QLAT

one-hybrid fitness for binding NBS DNA, 0.206:
RRVM
RHFR

one-hybrid fitness for binding NBS DNA, 0.647:
RRKM

one-hybrid fitness for binding NBS DNA, 0.601:
IRRR

one-hybrid fitness for binding NBS DNA, 0.68:
RRKS

one-hybrid fitness for binding NBS DNA, 0.519:
QARA

one-hybrid fitness for binding NBS DNA, 0.28:
RSFR
QIAT

one-hybrid fitness for binding NBS DNA, 0.533:
QHRA
QCAT

one-hybrid fitness for binding NBS DNA, 0.386:
QIRA

one-hybrid fitness for binding NBS DNA, 0.259:
RRKL

one-hybrid fitness for binding NBS DNA, 0.242:
RFAR

one-hybrid fitness for binding NBS DNA, 0.291:
ICRR
QHYA
QSGA

one-hybrid fitness for binding NBS DNA, 0.412:
QRAQ

one-hybrid fitness for binding NBS DNA, 0.247:
RLFR

one-hybrid fitness for binding NBS DNA, 0.67:
IRKR

one-hybrid fitness for binding NBS DNA, 0.335:
RCVS

one-hybrid fitness for binding NBS DNA, 0.328:
QCYA

one-hybrid fitness for binding NBS DNA, 0.41:
QHAT

one-hybrid fitness for binding NBS DNA, 0.256:
QSFS

one-hybrid fitness for binding NBS DNA, 0.238:
RCKM
RRVN
RSVT

one-hybrid fitness for binding NBS DNA, 0.651:
RRRM

one-hybrid fitness for binding NBS DNA, 0.296:
RRYM
RMVT

one-hybrid fitness for binding NBS DNA, 0.297:
YKDS

one-hybrid fitness for binding NBS DNA, 0.479:
QLRA

one-hybrid fitness for binding NBS DNA, 0.442:
RRRF

one-hybrid fitness for binding NBS DNA, 0.606:
RMKT
